Where a name gives a salt, the structure may show the parent alone.
system: Saccharomyces cerevisiae; assay: fraction of cells in G1 phase (DNA content, flow cytometry); higher = more cells with unreplicated DNA (G1 delay); conditions: temperature: 30 C; YPD; JTY2953 pdr5 snq2 (sensitized); drug added to: cultures diluted from stationary phase; 6-7 h
Method in brief: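 Yeast (S. cerevisiae) in YPD at 30°C was treated with library drugs, and cells were then fixed in ethanol, stained with SYTOX Green and counted by flow cytometry over 10,000 events. Sensitized JTY2953 diluted 1∶200 from an overnight culture got a final 20 µg/ml and was fixed 6–7 h later; other runs dosed dividing JTY2953 (fixed at 6 h) or BY4741 (fixed at 4.33 h). G1 fraction means the Dean-Jett-Fox G1 peak area relative to the G1 and G2/M areas together.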

Compound | fraction of cells in G1 phase
COC(=O)CCc1ccc(OCC(O)CNC(C)C)cc1 (configuration not stated) [Esmolol] (67.7089 µM) | 0.459
O=C(O)COCCN1CCN(C(c2ccccc2)c2ccc(Cl)cc2)CC1 (configuration not stated) [Cetirizine 2HCl] (43.3088 µM) | 0.492
C[C@H]1C[C@@H]2[C@H]([C@@H](O)C[C@@]3(C)[C@H]2CC[C@]3(O)C(=O)CO)[C@@]2(C)C=CC(=O)C=C12 [Methylprednisolone] (53.4072 µM) | 0.481
CC(C)NCC(O)c1ccc2ccccc2c1 (configuration not stated) [Pronethalol HCl] (87.2126 µM) | 0.502
CO/N=C(\C(=O)N[C@@H]1C(=O)N2C(C(=O)[O-])=C(C[N+]3(C)CCCC3)CS[C@H]12)c1csc(N)n1 [Cefepime] (41.6174 µM) | 0.504
O=C(O)/C=C/c1ccc(Cn2ccnc2)cc1 [Ozagrel] (87.6221 µM) | 0.471
CN(C)/N=N/c1[nH]cnc1C(N)=O [Dacarbazine] (109.778 µM) | 0.47
C=C(c1ccc(C(=O)O)cc1)c1cc2c(cc1C)C(C)(C)CCC2(C)C [Bexarotene] (57.3905 µM) | 0.546
CNC1(C)C2CCC(C2)C1(C)C (configuration not stated) [Mecamylamine HCl] (119.548 µM) | 0.486
CCOC(=O)[N-]c1c[n+](N2CCOCC2)no1 [Molsidomine] (82.564 µM) | 0.543
CCCOc1ccccc1-c1nc2[nH]nnc2c(=O)[nH]1 [Zaprinast] (73.7243 µM) | 0.482
c1cnc(N2CCN(Cc3ccc4c(c3)OCO4)CC2)nc1 [Piribedil HCl] (67.0359 µM) | 0.532
CC#CCC(C)[C@H](O)/C=C/[C@@H]1[C@H]2C/C(=C/CCCC(=O)O)C[C@H]2C[C@H]1O (some centres not stated) [Iloprost] (55.4788 µM) | 0.481
CC1(C)[C@H](C(=O)O)N2C(=O)C[C@H]2S1(=O)=O [Sulbactam] (85.7469 µM) | 0.477
CO[C@H]1/C=C/O[C@@]2(C)Oc3c(C)c(O)c4c(O)c(cc(O)c4c3C2=O)NC(=O)/C(C)=C\C=C\[C@H](C)[C@H](O)[C@@H](C)[C@@H](O)[C@@H](C)[C@H](OC(C)=O)[C@@H]1C [Rifamycin sv] (28.7035 µM) | 0.477
COc1ccc2c(c1)c(CC(=O)O)c(C)n2C(=O)c1ccc(Cl)cc1 [Indomethacin] (55.8977 µM) | 0.519

Compound | fraction of cells in G1 phase
Cn1c(=O)c2c(ncn2CC2OCCO2)n(C)c1=O [Doxofylline] (75.1149 µM) | 0.465
N[C@@H](Cc1ccc(O)c(O)c1)C(=O)O [Levodopa] (101.424 µM) | 0.487
C[C@]12C=CC(=O)C=C1CC[C@H]1[C@@H]3C[C@@H](O)[C@](O)(C(=O)CO)[C@@]3(C)C[C@H](O)[C@@]12F [Triamcinolone] (50.7043 µM) | 0.483
CCN(CC)CCNC(=O)c1ccc(N)cc1 [Procainamide] (73.5835 µM) | 0.494
CCOC(=O)C(C)(C)Oc1ccc(Cl)cc1 [Clofibrate] (82.4047 µM) | 0.552
Cc1c(C)c2c(c(C)c1O)CCC(C)(COc1ccc(CC3SC(=O)NC3=O)cc1)O2 (configuration not stated) [Troglitazone] (45.2949 µM) | 0.591
CCCC(CCC)C(=O)O [Valproic acid] (138.681 µM) | 0.541
CC(C)NCC(O)COc1cccc2[nH]ccc12 (configuration not stated) [Pindolol] (80.5387 µM) | 0.515
CC[C@@H]1C(=O)OC[C@@H]1Cc1cncn1C [Pilocarpine HCl] (96.0327 µM) | 0.526
CC1=Nc2ccc(Cl)cc2S(=O)(=O)N1 [Diazoxide] (86.7024 µM) | 0.516
CCCOc1ccc2[nH]c(NC(=O)OC)nc2c1 [Oxibendazole] (80.2338 µM) | 0.481
CN1CCC(=C2c3ccccc3C=Cc3ccccc32)CC1 [Cyproheptadine] (69.5874 µM) | 0.426
O=C(NC(Cc1cc(=O)[nH]c2ccccc12)C(=O)O)c1ccc(Cl)cc1 (configuration not stated) [Rebamipide] (53.9381 µM) | 0.473
O=C(O)c1cccnc1Nc1cccc(C(F)(F)F)c1 [Niflumic acid] (70.8657 µM) | 0.505
O=C(c1ccc(OCCN2CCCCC2)cc1)c1c(-c2ccc(O)cc2)sc2cc(O)ccc12 [Raloxifene HCl] (42.2301 µM) | 0.508
CC(C(=O)O)c1cccc(Oc2ccccc2)c1 (configuration not stated) [Fenoprofen] (82.5501 µM) | 0.502

Source: the supplement of paper PMC3342239
